This is an account of results in PubChem BioAssay.

For orientation: inhibition means the relative decrease from the control value, in per cent.

Experiment [1] is described as follows: MELAS cybrid and Rieske KO viability enhancers – cell-based, MELAS cybrids, Rieske KO mouse fibroblasts, CellTiter-Glo, primary screen (AID 1508586;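 active = mean z-score across replicates of 1.96 or higher in either the MELAS or the Rieske mutant cell line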;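 note: z relative to plate mean and SD of compound and empty wells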). Conditions: low glucose.
Experiment [2] in a line: growth inhibition, single agents and combos, ICB984, cell-based, cisplatin or BGB combos, synergistic combos for chromothripsis tumors (AID 1671451; call rule not given here;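 note: cells exposed for 96 hours before readout; 0% = vehicle DMSO and 100% = killing by high DMSO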). The settings on record: ICB984 medulloblastoma cells, drug combinations, stronger effect = higher value.
The nature of experiment [3]: Wnt pathway potentiators raising nuclear beta-catenin – imaging, WNT3A-conditioned medium, mouse C2C12, NPC library, primary screen (AID 1117326). Conditions: stronger effect = higher value.
Experiment [4] in a line: stimulators of insulin release from INS-1E, primary screen, cell-based, 5 mM glucose, NPC library (AID 1117329;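 active = compound raises insulin release from rat beta cells at 5 mM glucose, no numeric limit stated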). The settings on record: rat INS-1E insulin secretion, at 10 µM, stronger effect = higher value.
Experiment [5] in a line: GLP1 release stimulators, primary, NCI-H716, NPC library (AID 1117341;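 active = compound raises GLP1 secretion from the human gut endocrine cells, with no numeric limit stated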). Conditions: NCI-H716 cells, at 10 µM, stronger effect = higher value.
Experiment [6] is described as follows: viability loss with induced miR-34 in A549 – imaging, A549 dox-inducible miR-34, nuclei and caspase counts, primary screen (AID 1347080;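 active = compounds whose cell count with miR-34 switched on is under 0.7 times the count with it off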). The settings on record: A549 miR-34 inducible, Hoechst nuclei count, 48 h.
Experiment [7] is described as follows: galactose survival enhancers in mitochondrial complex I cybrids – cell-based, galactose medium, ATP luminescence, primary screen (AID 1645843;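 active = z-score of at least 1.8 in each of two replicates, scored against plate mean and spread of sample wells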;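 note: positive z means more ATP and so rescue of galactose-driven cybrid death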). The settings on record: complex I mutant cybrid cells, 72 h, stronger effect = higher value.
Experiment [8] is described as follows: growth inhibition of GSK3B-pretreated HCT116 cells – cell-based, CellTiter-Glo, 0.2 to 20 µM (AID 1117336;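 active = compounds lowering colon cancer cell viability after pretreatment blocking the GSK3B kinase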). The settings on record: HCT116 viability after GSK3B inhibitor, at 20 µM, stronger effect = higher value.
Experiment [9] in a line: inhibition of endothelial tube formation, primary screen, imaging, VEGF stimulated, CD31 staining, tube area, NPC library (AID 1117340;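 active = compound that reduces growth-factor-driven endothelial tube area in a mixed cell culture, no cutoff stated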). Conditions: VEGF-stimulated ADSC/ECFC co-culture, at 10 µM, stronger effect = higher value.
Experiment [10] in a line: HCT116 colon cancer cell growth inhibition, primary screen, CellTiter-Glo luminescence, NPC library (AID 1117342;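 active = compounds that lower survival of HCT116 colon cancer cells in the luminescence readout, no numeric limit stated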). Conditions: at 20 µM (top of the series).
The nature of experiment [11]: reduced SW480 viability measured with CellTiter-Glo, NPC library, primary (AID 1117343;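 active = compounds that lower viability of the colon cancer cells in the luminescence readout, with no numeric limit stated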). Conditions: CellTiter-Glo luminescence; at 20 µM (top of the series) unless noted. (Cellular ATP, detected with luciferase, serves as a proxy for viable cell number.)
Experiment [12] in a line: NPC library primary testing for decreased DLD-1 cell viability via CellTiter-Glo (AID 1117346;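 active = compounds that lower survival of DLD-1 colon cancer cells in the luminescence readout, no cutoff given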). Conditions: DLD-1 viability, CellTiter-Glo luminescence; at 20 µM (top of the series).
Experiment [13] concerns the target NAD(+) hydrolase SARM1 (Homo sapiens) (UniProt Q6SZW1). The experiment is described as follows: blocking NAD cleavage by SARM1 SAM-TIR – cell lysate, NAD-Glo luminescence (AID 1508614;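 active = compound whose remaining NAD level is above about 45 nM, limit read from the data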;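 note: higher remaining NAD means stronger inhibition of SARM1 NADase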). The settings on record: SAM-TIR HEK293T lysate NADase, at 1 µM, stronger effect = higher value.
For experiment [14], the target named is Mitogen-activated protein kinase 7 (Homo sapiens) (UniProt Q13164). The experiment is described as follows: Gal4-ERK5 driven luciferase induction – cell-based, HTS, primary screen (AID 1508626;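 active = luciferase signal above three times the same-plate solvent-only control wells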;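 note: luciferase driven by Gal4-ERK5 fusion binding five Gal4 sites before minimal TATA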). Conditions: HeLa Gal4-ERK5 transactivation, 18 h, at 5 µM, stronger effect = higher value.
Chain of Mitogen-activated protein kinase 7 (Homo sapiens) (Q13164 whole entry, looked up, the tested form may be a part): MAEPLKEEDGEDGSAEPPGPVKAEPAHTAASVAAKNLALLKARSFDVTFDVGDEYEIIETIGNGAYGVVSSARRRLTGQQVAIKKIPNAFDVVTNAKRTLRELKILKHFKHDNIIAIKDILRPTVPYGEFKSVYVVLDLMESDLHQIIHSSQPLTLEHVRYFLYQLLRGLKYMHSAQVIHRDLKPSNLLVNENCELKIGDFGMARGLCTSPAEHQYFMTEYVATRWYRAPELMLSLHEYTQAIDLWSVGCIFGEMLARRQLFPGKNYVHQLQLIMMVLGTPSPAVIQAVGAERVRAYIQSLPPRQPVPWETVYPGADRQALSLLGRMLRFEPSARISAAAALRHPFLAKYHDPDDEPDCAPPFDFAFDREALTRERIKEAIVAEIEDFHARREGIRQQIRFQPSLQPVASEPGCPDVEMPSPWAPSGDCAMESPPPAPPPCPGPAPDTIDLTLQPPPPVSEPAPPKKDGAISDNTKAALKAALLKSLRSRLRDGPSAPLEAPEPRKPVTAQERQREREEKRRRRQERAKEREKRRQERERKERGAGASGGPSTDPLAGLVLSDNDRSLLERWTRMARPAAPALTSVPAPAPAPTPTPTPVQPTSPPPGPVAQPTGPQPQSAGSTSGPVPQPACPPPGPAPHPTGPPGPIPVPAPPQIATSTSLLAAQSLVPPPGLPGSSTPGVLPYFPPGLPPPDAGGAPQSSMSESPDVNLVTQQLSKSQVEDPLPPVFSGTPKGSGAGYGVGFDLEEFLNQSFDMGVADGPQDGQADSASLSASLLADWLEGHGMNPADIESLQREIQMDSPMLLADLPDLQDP
Setting [15] is: MELAS cybrid survival, CellTiter-Glo 48 h, stronger effect = higher value.
Where [16] appears, read: Rieske KO mouse fibroblast survival, CellTiter-Glo 72 h.
Where [17] appears, read: measured here: 5 uM single agent, at 5 µM.
The mark [18] stands for this setting: stronger effect = lower value, cell number ratio, induced over uninduced.
[19] abbreviates: measured here: relative caspase fold change +Dox/-Dox.
Where [20] appears, read: measured here: total cells with miR-34 induction, stronger effect = lower value.
Where [21] appears, read: measured here: total cells without miR-34 induction.

Each structure is given as a SMILES string. Several values for one entry are separate records, joined by “and”; a condition that tells them apart may be missing. Identical values can stand only once. Activity calls are given as the source filed them. Cut-off read from the data, not from the text of the source, unless noted: active = nuclear beta-catenin stimulation mostly above about 4.2% (no sharp cut-off); inactive = mostly below about 10%.

Chain of NAD(+) hydrolase SARM1 (Homo sapiens) (Q6SZW1 whole entry, looked up, the tested form may be a part): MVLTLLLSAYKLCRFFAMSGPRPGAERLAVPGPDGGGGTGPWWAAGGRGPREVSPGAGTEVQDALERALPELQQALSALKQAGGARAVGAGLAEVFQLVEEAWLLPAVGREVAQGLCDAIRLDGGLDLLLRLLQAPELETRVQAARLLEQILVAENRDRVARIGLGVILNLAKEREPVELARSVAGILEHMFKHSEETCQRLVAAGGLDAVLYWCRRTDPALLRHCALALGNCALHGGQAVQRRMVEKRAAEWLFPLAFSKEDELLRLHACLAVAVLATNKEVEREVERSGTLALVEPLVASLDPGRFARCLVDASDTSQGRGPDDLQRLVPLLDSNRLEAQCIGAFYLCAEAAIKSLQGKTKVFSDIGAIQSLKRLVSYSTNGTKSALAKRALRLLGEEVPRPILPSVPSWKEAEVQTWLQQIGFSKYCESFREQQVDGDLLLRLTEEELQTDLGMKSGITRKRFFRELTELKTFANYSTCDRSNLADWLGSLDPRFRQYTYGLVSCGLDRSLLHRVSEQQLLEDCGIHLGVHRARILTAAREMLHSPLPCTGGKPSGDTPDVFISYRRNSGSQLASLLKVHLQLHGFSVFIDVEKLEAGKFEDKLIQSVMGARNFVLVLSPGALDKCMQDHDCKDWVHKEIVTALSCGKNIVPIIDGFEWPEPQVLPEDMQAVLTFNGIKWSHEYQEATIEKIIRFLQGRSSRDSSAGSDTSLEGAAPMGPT

In the case of `Cc1c(-c2ccc(O)cc2)n(Cc2ccc(OCCN3CCCCCC3)cc2)c2ccc(O)cc12`, the z-score in [1] (setting [15]) was -0.437 (inactive); in experiment [1] (setting [16]) it was 0.502.

Regarding `O=C(O)c1cc(N=Nc2ccc(O)c(C(=O)O)c2)ccc1O`, the z-score was -0.277 (inactive) in [1] (setting [15]) and -0.199 in [1] (setting [16]).

Take `Cc1ccc2nc(N)[nH]c(=O)c2c1Sc1ccncc1`: the inhibition in experiment [2] (BGB IC20 combo, at 0.005 µM) is -27.9%; in [2] (BGB IC40 combo, at 0.005 µM) it was -29.4%; in experiment [2] (BGB IC40 combo, at 0.05 µM) it was -15.3%; in [2] (at 0.5 µM), -23.3% (inactive); in experiment [2] (cisplatin combo, at 0.05 µM), -21.2%; in experiment [2] (cisplatin combo, at 0.5 µM), -25.7%. For the same compound, the inhibition in experiment [2] (cisplatin combo, at 5 µM) was -19.8%; in [2] (setting [17]), -37.5%.

Turning to `CN1C[C@@H]2C[C@H]1CN2c1cc2c(cc1F)c(=O)c(C(=O)O)cn2C1CC1`, the inhibition in experiment [2] (BGB IC20 combo, at 0.005 µM) is -24.2%; in experiment [2] (BGB IC40 combo, at 0.005 µM), -26.9%; in experiment [2] (BGB IC40 combo, at 0.05 µM), -20.5%; in experiment [2] (at 0.5 µM), -31.1% (inactive); in experiment [2] (cisplatin combo, at 0.05 µM), -23.9%; in experiment [2] (cisplatin combo, at 0.5 µM), -25.9%. Besides, the inhibition was -68.4% in experiment [2] (cisplatin combo, at 5 µM) and -23.8% in experiment [2] (setting [17]).

As for `CCCCCCCCCCCCCCCCCCOP(=O)([O-])OC1CC[N+](C)(C)CC1`, the nuclear beta-catenin stimulation in experiment [3] (at 10 µM) was -0.8% (inactive); in [3] (stimulation, at 2 µM), -1%. The insulin secretion stimulation in [4] was 0.3% (inactive). For the same compound, the GLP1 secretion stimulation in experiment [5] is 0.4% (inactive).

As to `NC1=NCC2c3ccccc3Cc3ccccc3N12` (stereo not drawn), the nuclear beta-catenin stimulation in [3] (at 10 µM) was -0.3% (inactive); in experiment [3] (stimulation, at 2 µM), -1%. For the same compound, the insulin secretion stimulation in experiment [4] is 12.5% (inactive). In addition, the GLP1 secretion stimulation in [5] was 4.4% (inactive). Moreover, the fold change in experiment [6] (setting [18]) is 0.943 (inactive) and 0.763 (inactive); in experiment [6] (setting [19]), 0.904 and 1. For the same compound, the cell count in experiment [6] (setting [20]) was 9270 and 7910; in experiment [6] (setting [21]), 9840 and 10400. In addition, the figures for the z-score in experiment [1] (setting [15]), in experiment [1] (setting [16]) and in experiment [7] were -0.3 (inactive), -0.211 and -0.265 (inactive), respectively.

With `CCCCCCCCCCCCCCCC(=O)OCC=C(C)C=CC=C(C)C=CC1=C(C)CCCC1(C)C`, the nuclear beta-catenin stimulation in experiment [3] (at 10 µM) is -1.5% (inactive); in experiment [3] (stimulation, at 2 µM), -0.3%. The insulin secretion stimulation in experiment [4] is 1.2% (inactive). Besides, the GLP1 secretion stimulation in [5] was 2.7% (inactive).

In the case of `FC(F)(F)C(F)(F)C(F)(F)C(F)(F)C(F)(F)C(F)(F)C(F)(F)C(F)(F)Br`, the nuclear beta-catenin stimulation in experiment [3] (at 10 µM) is -0.6% (inactive); in [3] (stimulation, at 2 µM) it was 11.4%. In addition, the viability decrease in experiment [8] is 8.2% (inactive). Moreover, the tube area decrease in experiment [9] is -4.5% (inactive). In [10], the inhibition of viability is 12.1% (inactive). For the same compound, the viability decrease (inhibition) in [11] was -4.8% (inactive); in [12] it was 7.2% (inactive).

As to `CC(C)(CO)[C@@H](O)C(=O)NCCC(=O)NCCSSCCNC(=O)CCNC(=O)[C@H](O)C(C)(C)CO`, the nuclear beta-catenin stimulation in experiment [3] (at 10 µM) is 0% (inactive); in [3] (stimulation, at 2 µM) it was -1.3%. Besides, the insulin secretion stimulation in [4] is 0.15% (inactive). For the same compound, the GLP1 secretion stimulation in [5] is 2% (inactive). For the same compound, the remaining NAD in experiment [13] is 10 nM (inactive). Besides, in experiment [14], the luciferase signal was 160 AU (active).

On to `COC(=O)CCCCC(CCSS/C(CCO)=C(\C)N(C=O)Cc1cnc(C)nc1N)SC(C)=O` (stereo not drawn), for which the nuclear beta-catenin stimulation in experiment [3] (at 10 µM) was 1% (inactive); in experiment [3] (stimulation, at 2 µM) it was -1%. Further, in [4], the insulin secretion stimulation was 0.75% (inactive). The GLP1 secretion stimulation in experiment [5] was 0.4% (inactive).

Consider `CCc1cccc(N(C)C(N)=Nc2cccc3ccccc23)c1`, for which the nuclear beta-catenin stimulation is -1.6% (inactive) in [3] (at 10 µM) and -1.7% in experiment [3] (stimulation, at 2 µM). Moreover, the insulin secretion stimulation in experiment [4] is 60.2% (active). The GLP1 secretion stimulation in experiment [5] is 1.6% (inactive). Moreover, the fold change in [6] (setting [18]) was 1.03 (inactive); in experiment [6] (setting [19]), 1.33. Further, the results for the cell count in experiment [6] (setting [20]) and in [6] (setting [21]) were 7210 and 6970, respectively. Further, the z-score in [7] is -1.44 (inactive).

Take `CC(C)=CCCC(C)=CCCC(C)=CCCC=C(C)CCC=C(C)CCC=C(C)C`: the nuclear beta-catenin stimulation is -0.4% (inactive) in experiment [3] (at 10 µM) and 1.7% in experiment [3] (stimulation, at 2 µM). Further, the insulin secretion stimulation in [4] was 0.6% (inactive). Also, in experiment [5], the GLP1 secretion stimulation was -1.9% (inactive).

Consider `Cc1c(O)cc2c(c1C)O[C@](C)(CCC[C@H](C)CCC[C@H](C)CCCC(C)C)CC2`, for which the nuclear beta-catenin stimulation was 0.3% (inactive) in experiment [3] (at 10 µM) and -0.6% in experiment [3] (stimulation, at 2 µM). Moreover, the insulin secretion stimulation in experiment [4] was 0.7% (inactive). In experiment [5], the GLP1 secretion stimulation is 9.2% (inactive).
